Columns and labels:
Type in all cases: functional
[1] = molecular target: Solute carrier family 2, facilitated glucose transporter member 1 (Homo sapiens) (UniProt P11166); test: ST_JUDE_LEISH: Cytotoxicity at 2uM final concentration against transgenic Leishmania Mexicana promastigotes LmGLUT1 that are glucose transport deficient and complemented with the human glucose transporter GLUT1. Activity is measured by DNA content using SYBR green in vitro
[2] = molecular target: Hexose transporter 1 (Plasmodium falciparum) (UniProt O97467); test: ST_JUDE_LEISH: Cytotoxicity at 2uM final concentration against transgenic Leishmania Mexicana promastigotes LmPfHT that are glucose transport deficient and complemented with the Plasmodium falciparum hexose transporter. Activity is measured by DNA content using SYBR green in vitro
[3] = molecular target: Glucose transporter (Leishmania mexicana) (UniProt O61059); test: ST_JUDE_LEISH: Cytotoxicity at 2uM final concentration against transgenic Leishmania Mexicana promastigotes LmGT2 that are glucose transport deficient and complemented with the L. Mexicana glucose transporter 2. Activity is measured by DNA content using SYBR green in vitro

Chain of Solute carrier family 2, facilitated glucose transporter member 1 (Homo sapiens) (P11166 whole entry): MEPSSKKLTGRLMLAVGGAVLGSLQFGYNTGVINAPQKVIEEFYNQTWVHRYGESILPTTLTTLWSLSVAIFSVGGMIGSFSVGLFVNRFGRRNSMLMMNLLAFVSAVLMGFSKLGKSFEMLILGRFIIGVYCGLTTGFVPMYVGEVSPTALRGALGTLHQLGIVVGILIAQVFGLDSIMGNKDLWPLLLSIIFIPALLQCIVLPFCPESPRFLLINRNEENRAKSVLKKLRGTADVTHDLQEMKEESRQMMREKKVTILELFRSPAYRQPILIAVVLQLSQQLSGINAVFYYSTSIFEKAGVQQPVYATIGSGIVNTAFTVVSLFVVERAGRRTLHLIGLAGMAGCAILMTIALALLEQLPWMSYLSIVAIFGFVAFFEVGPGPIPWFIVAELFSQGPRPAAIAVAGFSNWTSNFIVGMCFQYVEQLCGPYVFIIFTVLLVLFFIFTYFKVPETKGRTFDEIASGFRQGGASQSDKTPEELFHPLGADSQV

| SMILES | inhibition [1] | inhibition [2] | inhibition [3] |
| --- | --- | --- | --- |
| C[C@@H](Oc1cc(-n2cnc3ccc(NC(=O)NC(C)(C)C)cc32)sc1C(N)=O)c1ccccc1Cl | 4.54% | 3.45% | 2.98% |
| Cc1nc(NCCCn2ccnc2)cc(-c2cncc(-c3ccc(OC(F)(F)F)cc3)c2)n1 | 5.43% | 5.92% | 3.04% |
| O=C(Nc1ccc(Cn2ncc(N3CCCNCC3)c(Cl)c2=O)cc1)Nc1cccc(C(F)(F)F)c1 | 0.62% | 1.58% | -2.08% |
| Cc1ccc(NC(=O)NC2CCN(c3ccnc4ccccc34)CC2)cc1 | 1.13% | 1.21% | 2.3% |
| O=C(Nc1ccc(-c2nc3ccccc3[nH]2)cc1)c1ccc(S(=O)(=O)N2CCc3ccccc32)cc1 | 2.92% | 0.13% | 3.39% |
| COc1ccc2nccc([C@@H](O)CN3CCC(NCc4ccc5c(c4)oc(=S)n5C)CC3)c2c1 | 2.25% | 5.5% | 1.46% |
| CCCCOc1ccc(N2C(N)=NC(N)=NC2(C)C)cc1 | 2.55% | 1.89% | 1.88% |
| CCNC(=O)Nc1ccc(-c2cccc(-c3nc4cccc(C)c4[nH]3)c2)cc1 | 5.51% | 5.35% | 3.12% |
| Cc1[nH]c2ccccc2c1CC1CCN(CC2CCN(C(=O)/C=C/c3ccc(Cl)c(Cl)c3)CC2)CC1 | 0.92% | 1.33% | 1.79% |
| CC(=O)Nc1ncc(C(=O)Nc2cccc(-c3ccc(-c4nc5cccc(C)c5[nH]4)cc3)c2)s1 | 0.14% | 0.54% | 0.54% |
| O=C(Nc1cccc(-c2csc(NC(=O)c3ccc4ccccc4c3)n2)c1)c1ccc2ccccc2c1 | 1.53% | 1.22% | 0.66% |
| CCCN(CCCCNC(=O)c1ccc(-c2cccnc2)cc1)C1CCc2c(O)cccc2C1 (stereo not drawn) | 3.63% | 2.13% | 3.11% |
| CCOC(=O)N1CCC(NC(=O)c2ccc(C(C)(C)C)cc2OC)CC1 | 3.46% | 3.5% | 3.13% |
| Oc1ccc(CCNCc2ccc(OCc3ccccc3)c(OCc3ccccc3)c2)cc1 | 75% | 76.6% | 68.5% |
| COc1nc2c(N3CCN(CCNCc4ccc5c(n4)NC(=O)CS5)CC3)ccnc2cc1F | 0.45% | -0.85% | 0.49% |
| COc1ccc(-c2ccc(NC(=O)c3ccc(F)cc3)cc2)cc1CNC(C)C | 0.84% | 1.24% | 4.68% |
| COc1cc(N(C)Cc2cnc3nc(N)nc(N)c3n2)cc(OC)c1OC | 4.09% | 3.84% | 3.15% |
| CCCc1cc(NCC)nc(Nc2ccc(C)cc2)n1 | 23.6% | 7.16% | 4.06% |

| SMILES | inhibition [1] | inhibition [2] | inhibition [3] |
| --- | --- | --- | --- |
| COc1ccc(-c2ccc(NC(=O)c3cccc(Cl)c3)cc2)cc1CN1CCN(C)CC1 | 6.52% | 4.97% | 3.15% |
| FC(F)(F)COc1ccc2ccccc2c1CNCCCCCCNCc1c(OCC(F)(F)F)ccc2ccccc12 | 1.61% | 0.57% | -1.38% |
| CCCNCc1ccc(-c2ccc(CN(CCOC)C(=O)c3ccccc3)cc2)nc1 | 1.21% | 0.61% | 1.11% |
| COc1cccc(Nc2c(C(N)=O)cnc3ccc(-c4ccccc4)cc23)c1 | 0.37% | 0.94% | 1.58% |
| CC(C)[C@@H](C(=O)NCc1cccc(C(F)(F)F)c1)N1C(=O)CCC1C(=O)Nc1ccc([N+](=O)[O-])cc1 (stereo partly drawn) | 2.24% | 1.67% | 2.73% |
| Cc1ccccc1NC(=O)C1CSCN1C(=O)OCc1ccccc1 (stereo not drawn) | -1.39% | -0.23% | -0.28% |
| COc1ccc(-c2nc3cccnc3n2CC(=O)Nc2cc(Cl)c(Cl)cc2Cl)c(OC)c1 | -3.62% | -1.91% | -2.74% |
| CCC1N=C(N)N=C(N)N1OCCCOc1c(Cl)cc(Cl)cc1Cl (stereo not drawn) | 3.53% | 2.05% | 3.44% |
| COc1cc(CNCCCNc2cc(=O)c3ccccc3[nH]2)c2c(c1)C(C)CN2C(=O)OC(C)(C)C (stereo not drawn) | 9.27% | 10.7% | 4.19% |
| CN/C(=C\[N+](=O)[O-])NCCSCc1cc(C)c(CN(C)C)s1 | 5.43% | 5.21% | 5.98% |
| Cc1cc(C(=O)CN2C(=O)NC3(CCCc4ccccc43)C2=O)c(C)n1Cc1ccco1 (stereo not drawn) | 1.28% | 0.08% | -1.89% |
| CC(C)Cn1cc(C2CCN(CCN3CCC(CNC(=O)c4ccc(NC(=O)c5ccc(Cl)cc5)cc4)CC3)CC2)c2ccccc21 | 7.85% | 7.36% | 4.99% |
| CCc1c(CCNCCCCCCNCCc2ccccc2)ccc(OC)c1OC | 4.61% | 5.04% | 2.63% |
| Cc1cccc2nc(-c3cccc(-c4ccc(NC(=O)C(C)C(=O)NC(C)C)cc4)c3)[nH]c12 (stereo not drawn) | 0.75% | 2.05% | 2.38% |
| OCCN1CCN(Cc2ccc(-c3ccc(-c4nc5cc(F)ccc5[nH]4)cc3)cc2)CC1 | 8.49% | 6.23% | 3.78% |
| Cc1ccc(Cl)cc1N1CCN(CCCNC(=O)C2CCN(c3nc4ccccc4[nH]3)CC2)CC1 | 4.49% | 5.2% | 5.6% |
| FC(F)(F)c1ccc2[nH]c(-c3ccc(-c4cccc(CN5CCN(c6ccncc6)CC5)c4)cc3)nc2c1 | 64.9% | 53.5% | 9.81% |
| Cc1cc(N[C@@H](Cc2ccccc2)C(=O)NC2CCCC2)nc(Nc2ccccc2)n1 | 7.17% | 7.28% | 2% |

From ChEMBL document CHEMBL3433997, “St. Jude Leishmania screening dataset” (2016)
